Screens as filed in PubChem.
This is a sample that favours compounds with a hit; in the whole collection about 11% have one here.
IMPase cell inh = membrane-permeable compound that blocks inositol monophosphatase; 120,000 tested, under 10 active; P97697; AID 901; CHO-M1 cells, IP1 accumulation, HTRF TR-FRET ratio; inhibition (IP1 accumulation), % at 46.1 µM; active = well fitted curve in the direction sought with a large enough effect in the signal ratio, not every such curve was filed as active; inconclusive = small, poorly fitted or top-dose-only effect, or a change in a side signal; inactive = no such curve, though single readings can be large or run the other way; the % refers to the signal ratio;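 note: cells stimulated with carbachol in lithium chloride buffer; plate controls were DMSO basal wells for no effect and reference inhibitor wells for full effect; higher means more IMPase inhibition seen as more IP1 and lower FRET ratio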
Target sequence (P97697 whole entry, looked up): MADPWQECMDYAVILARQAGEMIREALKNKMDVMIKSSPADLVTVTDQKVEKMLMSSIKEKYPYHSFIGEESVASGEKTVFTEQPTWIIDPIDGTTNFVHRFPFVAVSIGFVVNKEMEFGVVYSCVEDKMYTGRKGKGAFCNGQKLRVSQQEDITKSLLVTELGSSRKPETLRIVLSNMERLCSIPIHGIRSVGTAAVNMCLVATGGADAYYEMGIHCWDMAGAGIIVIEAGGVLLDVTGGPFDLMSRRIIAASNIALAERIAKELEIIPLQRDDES
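CHO-M1, 2000 cells/well, cultured 16–30 h; cpd up to 46 uM; carbachol (50 uM solution, stimulation buffer w/ 50 mM LiCl, pH 7.4), 30 min 37C; IP-One TR-FRET, 10 min RT; Ex 320/Em 665, 620; Hill-fit AC50.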
IMPase Li cell = cell-permeable IMPase inhibitors with lithium potentiation. CHO-M1 cells, IP1 TR-FRET (IP-One), carbachol + lithium. Potency, µM (doses to about 59.4 µM), for inactives: at the top dose activity, negative = IMPase inhibition, usual class: inhibitors. 210,000 compounds, 0.35% hits;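 note: IP1 builds up when IMPase is blocked and the TR-FRET signal falls; potency is the fitted concentration of half-maximal effect; plate controls were basal vehicle for no effect and high inhibitor control for full effect; nearly all actives have a fitted effect of over 50% in size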
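Concentration–response in CHO-M1 cells, lithium-potentiated; 30 min at 37C. IP1 detected by competitive TR-FRET after 10 min lysis at RT. Hill-fitted AC50.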
ALDH1A1 block = inhibitors of human aldehyde dehydrogenase 1A1. P00352. Purified ALDH1A1, NADH fluorescence, propionaldehyde substrate. Potency, µM (series often up to 75.3 µM), without a hit: at the top dose activity, negative = inhibition, hits mostly inhibitors. 220,000 compounds, 7.3% hits. AID 1030; active = well fitted inhibition curve with a large enough effect, not every such curve was filed as active; inconclusive = small, poorly fitted or top-dose-only effect, or another doubt; inactive = no such curve, though single readings can be large or run the other way;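 note: potency is the fitted concentration of half-maximal effect; plate controls were no enzyme wells and a reference inhibitor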
HPGD block = inhibitors of human 15-hydroxyprostaglandin dehydrogenase (HPGD) | P15428 | purified HPGD, NADH fluorescence kinetic, PGE2 substrate | Potency, µM, for the others: at the highest dose activity change, negative = inhibition, usual class: inhibitors | 150,000 compounds, 4.3% hits | AID 894; active = well fitted inhibition curve with a large enough effect, not every such curve was filed as active; inconclusive = small, poorly fitted or top-dose-only effect, or another doubt; inactive = no such curve, though single readings can be large or run the other way; note: potency is the fitted concentration of half-maximal effect
Target sequence (P15428 whole entry, looked up): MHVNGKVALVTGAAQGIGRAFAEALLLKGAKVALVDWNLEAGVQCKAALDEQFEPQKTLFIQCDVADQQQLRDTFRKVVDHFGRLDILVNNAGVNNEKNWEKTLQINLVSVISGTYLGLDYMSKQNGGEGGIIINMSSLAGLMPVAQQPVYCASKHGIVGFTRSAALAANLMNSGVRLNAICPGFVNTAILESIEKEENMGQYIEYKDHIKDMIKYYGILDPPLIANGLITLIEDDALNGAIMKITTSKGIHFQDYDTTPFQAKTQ
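NADH formation kinetics: reaction with 30 uM PGE2 and 1 mM NAD+ (final), 20 nM enzyme, Tris-HCl pH 8 with Tween 20, after 15 min compound preincubation at room temperature. Fluorescence change, last versus first of five reads.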
PNC inhibitor = blocks assembly of the perinucleolar compartment. activity change (PNC), negative = inhibition, % at 10 µM. 140,000 compounds, 3.1% hits. PC3M PTB-GFP, PNC prevalence imaging, 16 h; active compounds read low. AID 2417;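 active = readout at or below -70, meaning at least 70% loss of cells showing the perinucleolar compartment, a nuclear body marking cancer cells; inconclusive = readout between -30 and a set limit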;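 note: plate controls were DMSO wells for no effect and camptothecin positive control wells for full effect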
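Compounds are pinned in duplicate onto adhered PC3M cells stably expressing GFP-tagged PTB and incubated 16 h at 37 C. Cells are then fixed, nuclei stained with Hoechst, and PNC-positive cells counted.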
NPSR antag = blocks cAMP signaling of the human neuropeptide S receptor; Q6W5P4; CHO-NPSR cells, cAMP TR-FRET, antagonist mode; Potency, µM (doses to about 38.3 µM), inactives show at the highest dose activity change, negative = inhibition, hits mostly inhibitors; 220,000 compounds, 1% hits; AID 1461; note: potency is the fitted concentration of half-maximal effect; nearly all actives have a fitted effect of over 50% in size
Active calls of the source: *; [ ] = dose if it differs, or a comment. Unless noted, calls come from the whole dose curve; as a rule, active = well fitted curve in the direction sought with a large enough effect; inconclusive = small, poorly fitted or top-dose-only effect, or another doubt; inactive = no such curve, though single readings can be large; an effect the other way counts as inactive or inconclusive. Unless noted, % is set by controls: 0 for no effect and ±100 for the full control effect.

`Cc1cc(Cl)cc(C)c1OCCCCN1CCOCC1` gave IMPase cell inh inconclusive, IMPase Li cell 16%[38.3 µM], ALDH1A1 block 17%, HPGD block -4%, PNC inhibitor inconclusive and NPSR antag 2%[46.1 µM].
`COc1ccccc1-c1cc(C(F)(F)F)nc(S(C)(=O)=O)n1` gave IMPase cell inh 3, IMPase Li cell 3%[38.3 µM], ALDH1A1 block -4%, HPGD block 25µM*, PNC inhibitor inconclusive and NPSR antag 7.9µM*.
Screening O=c1[nH]cnc2c1sc1nc(-c3ccccc3)c3c(c12)CCCC3 returned IMPase Li cell -5%, ALDH1A1 block -4%, HPGD block -24%, PNC inhibitor 72 and NPSR antag 2%.
For Cc1ccccc1-c1cc(Nc2ccc(F)cc2)ncn1 the results were IMPase Li cell 0%, ALDH1A1 block -5% and HPGD block 14µM*.
`CC(Oc1ccc(Cl)cc1Cl)c1ccn[nH]1` (centres undefined) gave IMPase Li cell -6%, ALDH1A1 block 2% and NPSR antag -2%.
N#C/C(=C\c1ccc(-c2ccc([N+](=O)[O-])cc2Br)o1)C(=O)N1CCN(c2ccccc2)CC1 was read as IMPase cell inh -6, IMPase Li cell 11%, ALDH1A1 block 12%, HPGD block inconclusive, PNC inhibitor inconclusive and NPSR antag 0%.
COc1ccc(CSc2nc(C)cc(=O)[nH]2)cc1Br was read as IMPase cell inh 6, IMPase Li cell 28%[38.3 µM], ALDH1A1 block 4%, HPGD block 16µM*, PNC inhibitor -22 and NPSR antag -8%[46.1 µM].
Screening O=C1CC(c2ccccc2)CC(O)=C1C=NCCN1CCNCC1 (centres undefined) returned IMPase cell inh 7, IMPase Li cell 4%[38.3 µM], ALDH1A1 block 1%, HPGD block -10%, PNC inhibitor 19 and NPSR antag -2%[46.1 µM].
Screening COc1cccc(NC(=S)NCCN2CCOCC2)c1 returned IMPase Li cell 1%, ALDH1A1 block 13%, HPGD block -3%, PNC inhibitor -91* and NPSR antag 18%.
`O=C(O)c1cccnc1C(=O)O` gave IMPase cell inh -11, IMPase Li cell 28%, ALDH1A1 block 8%, HPGD block -9% and NPSR antag inconclusive.
`Cc1c(C(=O)OC(C)C(C)C[N+](C)(C)C)oc2ccccc12` (centres undefined) gave IMPase cell inh 14, IMPase Li cell 27%[38.3 µM], ALDH1A1 block -10%, HPGD block -7%, PNC inhibitor -6 and NPSR antag -15%[46.1 µM].
S=c1[nH]nc(-c2ccncc2)n1Cc1ccccc1 was read as IMPase cell inh 0, IMPase Li cell -1%[38.3 µM], ALDH1A1 block -12%, HPGD block -8%, PNC inhibitor inconclusive and NPSR antag 2%[46.1 µM].
For COc1ccc(C(=O)Nc2ccc(C3=NNC(=O)CC3C)cc2NC(=O)c2ccc(OC)cc2)cc1 (centres undefined) the results were IMPase Li cell 0%, ALDH1A1 block 2µM* and NPSR antag -23%.
Screening COc1ccc(C2(C(=O)Nc3nncs3)CCCC2)cc1 returned IMPase cell inh -13, IMPase Li cell 5%[38.3 µM], ALDH1A1 block -2%, HPGD block -10%, PNC inhibitor -80* and NPSR antag -4%[46.1 µM].
`CO/N=C(\C(=O)N[C@@H]1C(=O)N2C(C(=O)O)=C(CSc3nc(=O)c(O)nn3C)CS[C@@H]12)c1csc(N)n1` gave IMPase cell inh -2.
Screening Fc1ccc(-n2nc(-c3ccccc3)c3cnc4ccccc4c32)cc1Cl returned IMPase cell inh 1.
Screening S=c1[nH]nc(COc2cccc3ccccc23)n1Cc1ccccc1 returned NPSR antag -40%.
Screening O=C(Nc1ccccn1)c1ccc2nc(-c3ccccc3)c(-c3ccccc3)nc2c1 returned IMPase Li cell 11%, ALDH1A1 block 11µM* and NPSR antag -35%.
O=C(O)C(=O)/C(=C\c1ccc([N+](=O)[O-])cc1)c1ccc2ccccc2n1 was read as IMPase Li cell -2%, ALDH1A1 block 11µM* and NPSR antag -32%.
`O=C(CSc1ncn[nH]1)c1ccco1` gave IMPase cell inh 18, IMPase Li cell 3%, ALDH1A1 block inconclusive, HPGD block 25µM*, PNC inhibitor -7 and NPSR antag 8%[46.1 µM].
O=C(O)C/C(=C\c1cccc(NC(=O)c2ccccc2Cl)c1)c1nc2ccccc2s1 was read as NPSR antag -23%.
CC(=O)N1CCC(N(CCN2CCOCC2)C(=S)Nc2cc(C)cc(C)c2)CC1 was read as IMPase Li cell -1%, ALDH1A1 block 4% and NPSR antag -2%.
CCOC(=O)c1ccc(NC(=O)CC2Sc3ncnn3C2=O)cc1 (centres undefined) was read as IMPase cell inh 19, IMPase Li cell 12%, ALDH1A1 block 1µM*, HPGD block 16µM*, PNC inhibitor inconclusive and NPSR antag 1%[46.1 µM].
`O=C(CSCc1ccccc1Cl)N/N=C/c1ccco1` gave IMPase Li cell 3%, ALDH1A1 block 25µM* and NPSR antag 1%.
CS(=O)(=O)N1CCC(C(=O)NCc2ccncc2)CC1 was read as IMPase cell inh -6, IMPase Li cell 5%[38.3 µM], ALDH1A1 block 13%, HPGD block 1%, PNC inhibitor -22 and NPSR antag 2%[46.1 µM].
Screening CCOc1cc(C)c(C(C)C)cc1S(=O)(=O)NCc1ccccn1 returned IMPase cell inh -6, IMPase Li cell -10%[38.3 µM], ALDH1A1 block 14µM*, HPGD block 2%, PNC inhibitor -82* and NPSR antag -11%[46.1 µM].
Screening COc1ccc(CC(=O)N2CC(C)CC(C)C2)cc1 (centres undefined) returned IMPase cell inh 6, IMPase Li cell 20%[38.3 µM], ALDH1A1 block inconclusive, HPGD block 28µM*, PNC inhibitor 57 and NPSR antag -9%[46.1 µM].
Oc1ccc(/C=N/Nc2nccnc2Cl)c(O)c1 was read as IMPase cell inh 8, IMPase Li cell 47%[38.3 µM], ALDH1A1 block inconclusive, HPGD block 28µM*, PNC inhibitor 53 and NPSR antag -20%[46.1 µM].
`O=C1CC(SCCO)C(=O)N1c1ccccc1` (centres undefined) gave IMPase cell inh -11, IMPase Li cell 9%[38.3 µM], ALDH1A1 block 0%, HPGD block 0%, PNC inhibitor -27 and NPSR antag -1%[46.1 µM].
